Screening data (PubChem)
Only a selection was taken, and hits are over-represented in it overall.
S aureus helic: blocks Staphylococcus aureus DNA helicase. inhibition, % (concentration not given with the values). 120,000 tested, 0.05% active. AID 485395. purified S. aureus helicase, fluorescence unwinding assay; in the data active = inhibition above about 25%, passing the limit was not always enough;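 note: 0% = mean of negative control wells and 100% = mean of positive control wells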
Sa growth inh: S. aureus growth inhibition. S. aureus RN4220 growth, OD600, 20 h, 42 °C; stronger effect = lower value. 170,000 tested, 0.53% active. relative growth, % (concentration not given with the values);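 active = relative growth at most 50% at the other temperature and 20+ points below 30 °C, or under 10% at both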
Numbers without * were called inactive.

CCn1nc(-c2cccnc2)nc2c(=O)n(C)c(=O)nc1-2 was read as S aureus helic -20.0 and Sa growth inh -0.2*.
`N#CC1=C2SCC(O)(c3ccco3)N2C(=O)CC1c1ccccc1F` (configuration not stated) gave S aureus helic 13.0 and Sa growth inh 102.2.
`CCOc1cc(N(CC)CC)ccc1C=C1C(=O)NC(=S)NC1=O` gave S aureus helic -119.0 and Sa growth inh 98.8.
For Cc1oc2ccccc2c1-c1ccc2ccccc2n1 the results were S aureus helic -16.0 and Sa growth inh 33.6*.
For Clc1ccc(COC(Cn2ccnc2)c2ccc(Cl)cc2Cl)cc1 (configuration not stated) the results were Sa growth inh -0.6*.
For CCCC1COC(Cn2cncn2)(c2ccc(Cl)cc2Cl)O1 (configuration not stated) the results were S aureus helic 0.0 and Sa growth inh 5.4*.
For O=c1c2ccccc2nc(-c2ccccc2)n1-c1ccccc1 the results were S aureus helic 15.0 and Sa growth inh 106.8.
Cc1c(C#N)c2nc3ccccc3n2c(=O)/c1=C\Nc1ccc(N2CCOCC2)c(Cl)c1 was read as S aureus helic -25.0 and Sa growth inh 85.2.
N#CC(c1c[nH]c2ccccc12)N1CCOCC1 (configuration not stated) was read as S aureus helic -2.0.
Clc1ccc(CO/N=C(\Cn2ccnc2)c2ccc(Cl)cc2Cl)c(Cl)c1 was read as Sa growth inh -0.4*.
CNC(=O)c1ccc(/C=C2/C(=O)C3CCN2CC3)cc1 was read as Sa growth inh 97.3.
Screening C=CCn1c(O)c(C=NCC)c(=O)[nH]c1=S returned Sa growth inh 99.3.
CCC1c2c(nc(C)[nH]c2=O)Oc2c1c(=O)oc1ccccc21 (configuration not stated) was read as Sa growth inh 112.1.
Screening OCCP(c1ccccc1)c1ccccc1 returned S aureus helic 3.0 and Sa growth inh 112.7.
For O=C(COc1ccc(OCc2ccccc2)cc1)NC1CN2CCC1CC2 (configuration not stated) the results were S aureus helic -4.0 and Sa growth inh 79.9.
`N#CC(C#N)=C(C#N)c1ccc(Nc2ccccc2)cc1` gave S aureus helic -2.0 and Sa growth inh 84.8.
CCC1CCCCN1CC(=O)c1ccccc1Cl (configuration not stated) was read as S aureus helic -15.0 and Sa growth inh 109.2.
Screening Clc1ccc(CSC(Cn2ccnc2)c2ccc(Cl)cc2Cl)cc1 (configuration not stated) returned Sa growth inh -0.3*.
`O=C(c1cc2ccccc2o1)N1CCN(c2ccccc2)CC1` gave S aureus helic 2.0 and Sa growth inh 97.7.
`CC1C(c2ccccc2)=NOC(C)(C(=O)c2ccccc2)N1O` (configuration not stated) gave S aureus helic 5.0 and Sa growth inh 86.8.
O=c1c2ccccc2[se]n1-c1ccccc1 was read as Sa growth inh 0.3*.
Screening CN(C)C(=O)Oc1cccc2cccnc12 returned S aureus helic 0.0 and Sa growth inh 101.7.
NC(=O)CCN1CCCCC1c1cccnc1 (configuration not stated) was read as S aureus helic -16.0 and Sa growth inh 93.9.
For Oc1cccc2cccnc12 the results were Sa growth inh 0.2*.
c1ccc(Cn2ccnc2)cc1 was read as Sa growth inh 84.5.
CCN(CC)C(=O)c1ccc(NC(=O)Cn2nc(-c3ccccc3)c3ccccc3c2=O)cc1 was read as S aureus helic 2.0 and Sa growth inh 97.8.
Screening CCn1nc(-c2ccccc2)nc2c(=O)n(C)c(=O)nc1-2 returned S aureus helic -133.0 and Sa growth inh 0.3*.
Screening COC(=O)c1cc(C=C(C#N)C#N)cn1C returned S aureus helic -21.0 and Sa growth inh 101.0.
O=C1/C(=C\c2ccc(N3CCCC3)cc2)N2CCC1CC2 was read as S aureus helic 7.0 and Sa growth inh 94.9.
For N#CC(C#N)=NNc1ccccc1 the results were S aureus helic 0.0 and Sa growth inh 0.0*.
